# The campaign covered roughly 320,000 compounds. About 1,300 (0.41%) were called active. About 3% were inconclusive and are not listed. No rule for the calls is given here. Only a sample is shown. Entries with a potency or affinity are not part of this list.
# Assay: growth inhibition of non-replicating M. tuberculosis (AID 488890);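 also: plate controls were DMSO cells for no effect and high antibiotic wells for full effect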
# Conditions: Mycobacterium tuberculosis non-replicating, at 25 µM, stronger effect = higher value
row,Structure (SMILES),inhibition [%]
1,CC(NC(=O)CN1C(=O)NC2(CCCC2)C1=O)c1ccc2ccccc2c1 (stereo not given),9.54
2,CCN1CCC(NCCc2ccc(F)cc2)CC1,-11.9
3,CN(C(=O)c1ccc2c(Cl)c3c(nc2c1)CCC3)c1ccccc1,32.3
4,Cc1ccc(N(CC(=O)Nc2c(C)n(C)n(-c3ccccc3)c2=O)S(C)(=O)=O)c(C)c1,-0.1
5,O=P(O)(O)COc1ccccc1P(=O)(c1ccccc1)c1ccccc1,-12.2
6,Cc1noc(C)c1COC(=O)COc1ccc(C#N)cc1,38.3
7,Cc1noc(C)c1COC(=O)COc1cccc2c1OC(C)(C)C2,39.2
8,O=C(Nc1ccc(N2CCN(C(=O)c3cccs3)CC2)c(Cl)c1)c1ccco1,9.48
9,O=C(Nc1ccc(N2CCN(C(=O)c3ccco3)CC2)cc1)c1cccs1,38.8
10,O=C(Nc1cccc(S(=O)(=O)N2CCCCCC2)c1)C1CCC1,-14
11,CCc1ccc(NC(=O)COc2cccc(-n3cnnn3)c2)cc1,23.8
12,COC(=O)c1ccc(NC(=O)c2cccc(OC)c2)cc1,27.8
13,COc1ccc(NC(=O)C(=O)NNC(=O)COc2ccc(OC)cc2)cc1,6.66
14,CCc1ccc(NC(=O)Nc2cccc(OC)c2)cc1,60.4
15,COc1ccc(OCC(=O)NNC(=O)C(=O)Nc2ccc(C)cc2)cc1,7.2
16,COc1ccc(OCC(=O)NNC(=O)C(=O)Nc2ccccc2)cc1,75.3
17,CCCC(c1nnnn1Cc1ccco1)N1CCC(C(N)=O)CC1 (stereo not given),-17.6
18,Cc1ccc(CN2CCSc3ccc(C(=O)NCc4ccccn4)cc32)cc1,29.8
19,CC(=O)Nc1cccc(NC(=O)c2cc(-c3cccnc3)nc3ccc(Cl)cc23)c1,14.7
20,CCc1ccc(N(CC(=O)NCc2ccco2)C(=O)CCC(=O)Nc2ccccn2)cc1,-13.9
21,CCC(C)c1ccc(O)c(NC(=O)c2cccnc2)c1 (stereo not given),5.33
22,CCC(C)c1ccc(O)c(N)c1 (stereo not given),1.15
23,CC(C)CN(C(=O)COC(=O)C1=COCCO1)c1c(N)n(Cc2ccccc2)c(=O)[nH]c1=O,0.83
24,O=C(CC1SC(N2CCOCC2)=NC1=O)Nc1cccc(C(F)(F)F)c1 (stereo not given),9.06
25,COc1cccc(NC(=O)CCN2C(=O)c3ccc([N+](=O)[O-])cc3C2=O)c1,-4.23
26,C=CCN1C(=O)C(CC(=O)Nc2ccccc2)S/C1=N/c1nccs1 (stereo not given),-1.19
27,Cc1cc(C)n(-c2nnc(C)c(=O)[nH]2)n1,1.82
28,Cc1cc(=O)[nH]c(N2CCCC2)n1,-4.14

row,Structure (SMILES),inhibition [%]
1,CCc1c(C)nc(SCc2cccnc2)[nH]c1=O,-9.77
2,Cc1nn(-c2cccc3cccnc23)c(=O)c2ccccc12,0.08
3,O=C(Cc1ccc([N+](=O)[O-])cc1)N1CCCCCC1,5.47
4,O=C(c1ccc(Oc2ccc([N+](=O)[O-])cc2)cc1)N1CCCCCC1,65.4
5,Cc1ccccc1NC(=O)c1cccc(S(=O)(=O)N2CCOCC2)c1,-10.8
6,c1csc(CN2CCOCC2)c1,-3.64
7,OC(C#CCN1CCCC1)c1ccccc1 (stereo not given),-3.04
8,COc1cc(C(=S)N2CCN(C(c3ccccc3)c3ccccc3)CC2)cc(OC)c1O,12.6
9,CCCc1cc(=O)oc2c(C)c(OCC(=O)N3CCC[C@@H]3C(=O)O)ccc12,-11.2
10,CCOC(=O)/C(=N\Nc1cc(Cl)ccc1Cl)N1CCN(CC)CC1,46
11,COc1ccc(CN2C(=O)C(O)(CC(=O)c3ccc4c(c3)OCO4)c3ccccc32)cc1OC (stereo not given),12.6
12,Cc1[nH]c2ccccc2c1C(=O)NS(=O)(=O)Nc1ccc(F)cc1,-2.71
13,COc1ccccc1Oc1ccc(NC(=O)Cc2ccccc2)cc1,19.6
14,O=c1ccc(=O)n(-c2ccccc2)[nH]1,20
15,O=c1[nH][nH]c(=O)n1-c1ccccc1,-3.31
16,CCOC(=O)c1cn(Cc2ccccc2)nn1,74.6
17,CCOC(=O)c1cn(Cc2ccc(C)cc2)nn1,75.3
18,CCc1nnc(NC(=O)CSc2nncc(=O)n2N)s1,-12.3
19,Cn1cnnc1SCCNS(=O)(=O)c1ccccc1,2.23
20,CCOC(=O)c1c(C)[nH]c(C(=O)OCC(=O)NCc2ccc(C)cc2)c1C,-10.5
21,C/C(CC(=O)Nc1ccc(N(C)C)cc1)=N\NC(=O)c1ccc(Cl)cc1,8
22,C/C(CC(=O)Nc1ccc(N(C)C)cc1)=N\NC(=O)c1ccc(F)cc1,8.75
23,Cc1cc(C)c(S(=O)(=O)NCC(=O)NCc2ccco2)c(C)c1,0.05
24,COC1C(C)=C(C)C(=O)N1Cc1ccccc1 (stereo not given),-5.86
25,C/C(=N\O)c1ccc(Cl)cc1Cl,1.76
26,C/C(=N\O)c1cc(Cl)cc(Cl)c1O,19
27,CCCCC(=O)N=c1sc2cc(S(C)(=O)=O)ccc2n1C,-0.02
